Records with an inconclusive call do not appear. The source made the active and inactive calls. Unless noted, the call rests on the fitted dose curve; in most records, active means well fitted curve in the direction sought with a large enough effect; inconclusive means small, poorly fitted or top-dose-only effect, or another doubt; inactive means no such curve, though single readings can be large; an effect the other way counts as inactive or inconclusive.
Key:
[1] = molecular target: Lysosomal acid glucosylceramidase (Homo sapiens) (UniProt P04062); assay: Glucocerebrosidase-p2 (AID 348; in the data active means potency below about 10 µM; further: potency means the concentration at half of the fitted maximal effect); details: purified GBA, blue fluorogenic substrate, 40 min
Lysosomal acid glucosylceramidase (Homo sapiens), sequence (P04062 whole entry, looked up): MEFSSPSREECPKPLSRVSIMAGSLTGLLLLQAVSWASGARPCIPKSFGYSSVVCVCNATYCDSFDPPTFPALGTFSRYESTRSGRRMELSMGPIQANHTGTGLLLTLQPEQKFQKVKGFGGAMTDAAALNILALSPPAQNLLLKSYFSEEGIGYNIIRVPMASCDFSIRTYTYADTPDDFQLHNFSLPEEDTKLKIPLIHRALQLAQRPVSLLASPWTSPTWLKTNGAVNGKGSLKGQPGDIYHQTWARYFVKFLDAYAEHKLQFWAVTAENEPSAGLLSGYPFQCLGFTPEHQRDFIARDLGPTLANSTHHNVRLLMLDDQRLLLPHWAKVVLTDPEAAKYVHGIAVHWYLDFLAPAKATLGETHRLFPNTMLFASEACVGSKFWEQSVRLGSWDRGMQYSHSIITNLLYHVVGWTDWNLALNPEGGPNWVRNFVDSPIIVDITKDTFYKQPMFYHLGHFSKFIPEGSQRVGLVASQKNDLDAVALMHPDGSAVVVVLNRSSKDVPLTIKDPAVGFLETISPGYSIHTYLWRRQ
Method in brief: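 Normal human glucocerebrosidase (0.2 nM) with blue fluorogenic substrate (80 uM final) in citrate/phosphate pH 5.9 with 10mM sodium taurocholate, 0.01% tween-20; 40 min RT, NaOH/glycine stop; fluorescence Ex 365/Em 440; AC50 from a titration from 0.6 nM upwards.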

[2] = molecular target: Cytochrome P450 1A2 (Homo sapiens) (UniProt P05177); assay: p450-cyp1a2 (AID 410; calls by dose curve;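 further: -100% = full effect of reference inhibitor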); details: recombinant CYP1A2, luciferin-ME demethylation, luminescence; series mostly up to 11.4 µM
Cytochrome P450 1A2 (Homo sapiens), sequence (P05177 whole entry, looked up): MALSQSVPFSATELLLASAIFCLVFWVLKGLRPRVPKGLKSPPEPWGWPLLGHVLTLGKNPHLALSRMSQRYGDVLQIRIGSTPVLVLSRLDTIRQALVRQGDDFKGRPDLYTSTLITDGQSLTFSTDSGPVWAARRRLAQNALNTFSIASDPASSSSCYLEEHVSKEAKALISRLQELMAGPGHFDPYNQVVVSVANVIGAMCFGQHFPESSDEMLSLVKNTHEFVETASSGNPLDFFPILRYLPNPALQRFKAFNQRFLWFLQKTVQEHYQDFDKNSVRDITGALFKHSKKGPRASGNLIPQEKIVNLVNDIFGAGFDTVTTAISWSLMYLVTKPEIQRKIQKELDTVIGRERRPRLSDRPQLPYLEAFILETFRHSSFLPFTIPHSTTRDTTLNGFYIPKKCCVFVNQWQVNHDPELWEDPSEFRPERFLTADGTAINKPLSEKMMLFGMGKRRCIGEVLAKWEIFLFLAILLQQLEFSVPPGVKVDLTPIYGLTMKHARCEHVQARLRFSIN
Method in brief: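 Luminescent demethylation readout: Luciferin-ME (100uM, equal to Km) turned over by 20nM CYP1A2 for 60 min at room temperature after NADPH regeneration addition, following 10 min compound preincubation. Normalization used 57 uM furafylline as full inhibition.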

[3] = NFAT Signaling Pathway (AID 444; active means well fitted curve in either direction with a large enough effect, not every such curve was filed as active;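 further: carbachol stimulus at about its EC50 of 1 µM final; on the % scale 0 is the no-effect control and ±100 the full control effect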); details: Jurkat NFAT-bla M1, carbachol, beta-lactamase ratio, 5 h; at 7.69 µM (top of the series) unless noted
Method in brief: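 Read-out: CCF4 FRET ratio (460 nm/530 nm) after 1 h RT dye loading, used for %activity and AC50 from titration series. Cells: Jurkat NFAT-β-lactamase/M1 line, treated with compound plus 1 uM carbachol for 5 h, 37 °C.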

[4] = Stat Signaling Pathway (AID 446; active means well fitted curve in either direction with a large enough effect, not every such curve was filed as active;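 further: ME-180 cervical cancer cells given 40 pM IL-6 alongside compound; SIE-controlled beta-lactamase reporter measured as 460/530 nm FRET emission ratio; on the % scale 0 is the no-effect control and ±100 the full control effect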); details: ME-180 (cervical carcinoma) SIE beta-lactamase reporter, IL-6 stimulated, 5 h; at 7.69 µM (top of the series) unless noted
Method in brief: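 Overnight-plated ME-180 cells bearing a STAT Inducible Element beta-lactamase reporter; 5 h co-exposure to compound and 40 pM IL-6; values normalized to 300 pM IL-6 and 125 nM JAK inhibitor controls.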

[5] = molecular target: Glucocorticoid receptor (Homo sapiens) (UniProt P04150); assay: GR-EFC Redistribution (AID 451; calls by dose curve; further: potency means the concentration at half of the fitted maximal effect); details: CHO-K1 GR-EFC translocation, beta-gal luminescence, 2 h
Glucocorticoid receptor (Homo sapiens), sequence (P04150 whole entry, looked up, the tested form may be a part): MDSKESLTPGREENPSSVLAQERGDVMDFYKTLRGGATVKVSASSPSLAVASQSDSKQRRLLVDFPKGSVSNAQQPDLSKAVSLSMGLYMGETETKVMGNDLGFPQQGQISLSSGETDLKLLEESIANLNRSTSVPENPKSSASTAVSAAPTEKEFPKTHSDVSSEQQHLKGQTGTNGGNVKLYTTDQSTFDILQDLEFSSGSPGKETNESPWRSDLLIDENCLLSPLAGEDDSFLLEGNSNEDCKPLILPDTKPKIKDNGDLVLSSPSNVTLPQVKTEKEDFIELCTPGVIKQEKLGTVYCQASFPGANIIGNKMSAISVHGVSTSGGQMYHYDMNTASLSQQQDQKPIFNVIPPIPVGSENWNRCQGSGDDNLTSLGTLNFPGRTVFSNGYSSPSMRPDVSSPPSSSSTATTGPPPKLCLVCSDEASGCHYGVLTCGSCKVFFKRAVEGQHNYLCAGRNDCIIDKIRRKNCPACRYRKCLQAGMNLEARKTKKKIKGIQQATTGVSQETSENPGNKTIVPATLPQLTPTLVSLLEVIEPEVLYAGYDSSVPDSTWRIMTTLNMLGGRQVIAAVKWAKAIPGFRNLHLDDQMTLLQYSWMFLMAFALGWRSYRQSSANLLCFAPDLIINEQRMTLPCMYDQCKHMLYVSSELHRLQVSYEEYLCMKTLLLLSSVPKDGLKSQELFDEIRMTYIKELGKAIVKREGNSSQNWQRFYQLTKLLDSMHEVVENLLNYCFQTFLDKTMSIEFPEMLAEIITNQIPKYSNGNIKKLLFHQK
Method in brief: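 Translocation of GR-ED fusion to nuclear EA restores b-gal, read by luminescence after 1 h room-temperature detection. Engineered CHO-K1 biosensor cells, 1,000/well, exposed 2 h at 37 C to titrations up to 46 uM final.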

[6] = molecular target: Mitogen-activated protein kinase 10 (Mus musculus) (UniProt Q61831); assay: JNK3 AlphaScreen Assay (AID 530; active means well fitted curve in either direction with a large enough effect, not every such curve was filed as active;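 further: kinase came from lysate of stimulated human HepG2 cells; signal reports phosphorylation of biotinylated GST-cJun 1-79 at Ser73 with 10 µM ATP; on the % scale 0 is the no-effect control and ±100 the full control effect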); details: JNK3 lysate, c-Jun phosphorylation; series mostly up to 57.1 µM
Method in brief: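 qHTS titrations with 15 min compound pre-incubation before adding ATP (10 uM final). Read-out: AlphaScreen of Ser73-phosphorylated biotin-GST-cJun using HepG2 lysate JNK3 activated by IL-1β and TNFα.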

[7] = molecular target: 3',5'-cyclic-AMP phosphodiesterase 4B (Homo sapiens) (UniProt Q07343); assay: qHTS Assay for Inhibitors of PDE-IV (AID 607; active means well fitted activation curve with a large enough effect in the main read-out, with a control signal flat, not every such curve was filed as active; further: % of control where 0% means no effect); details: HEK293 ACTOne CNG channel cells, membrane potential fluorescence; series mostly up to 22.9 µM
3',5'-cyclic-AMP phosphodiesterase 4B (Homo sapiens), sequence (Q07343 whole entry, looked up): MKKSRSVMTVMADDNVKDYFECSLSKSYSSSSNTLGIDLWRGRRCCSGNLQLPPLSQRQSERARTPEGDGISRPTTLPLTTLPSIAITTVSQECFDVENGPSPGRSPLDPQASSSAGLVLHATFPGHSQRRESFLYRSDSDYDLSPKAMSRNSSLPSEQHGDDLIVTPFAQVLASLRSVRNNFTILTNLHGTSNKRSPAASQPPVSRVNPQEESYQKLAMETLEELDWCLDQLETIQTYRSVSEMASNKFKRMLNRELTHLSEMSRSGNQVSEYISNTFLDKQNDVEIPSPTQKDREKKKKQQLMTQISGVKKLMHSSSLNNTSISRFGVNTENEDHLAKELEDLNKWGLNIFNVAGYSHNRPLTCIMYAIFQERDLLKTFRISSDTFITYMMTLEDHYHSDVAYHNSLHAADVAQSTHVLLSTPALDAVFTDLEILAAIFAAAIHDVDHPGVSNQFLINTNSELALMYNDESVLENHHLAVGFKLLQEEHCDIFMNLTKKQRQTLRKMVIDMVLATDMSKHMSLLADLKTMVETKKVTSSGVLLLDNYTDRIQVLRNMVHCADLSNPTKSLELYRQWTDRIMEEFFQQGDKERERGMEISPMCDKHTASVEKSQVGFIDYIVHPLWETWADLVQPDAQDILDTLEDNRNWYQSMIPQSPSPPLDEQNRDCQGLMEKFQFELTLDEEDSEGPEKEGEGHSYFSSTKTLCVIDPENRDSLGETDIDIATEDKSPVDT
Method in brief: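 Live HEK293 cells with a modified cyclic nucleotide-gated (CNG) channel report intracellular cAMP via membrane-potential dye fluorescence (ex 535/em 590 nm). Endogenous PDE-IV was targeted. Compounds were tested at up to 22.9 uM final; RO 20-1724 100 uM served as control.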

[8] = molecular target: Cytochrome P450 2D6 (Homo sapiens) (UniProt P10635); assay: qHTS Assay for Inhibitors and Substrates of Cytochrome P450 2D6 (AID 891); details: recombinant CYP2D6, luciferin-ME EGE luminescence; series mostly up to 11.4 µM; further: potency means the concentration at half of the fitted maximal effect; nearly all actives have a fitted effect of over 60% in size
Cytochrome P450 2D6 (Homo sapiens), sequence (P10635 whole entry, looked up): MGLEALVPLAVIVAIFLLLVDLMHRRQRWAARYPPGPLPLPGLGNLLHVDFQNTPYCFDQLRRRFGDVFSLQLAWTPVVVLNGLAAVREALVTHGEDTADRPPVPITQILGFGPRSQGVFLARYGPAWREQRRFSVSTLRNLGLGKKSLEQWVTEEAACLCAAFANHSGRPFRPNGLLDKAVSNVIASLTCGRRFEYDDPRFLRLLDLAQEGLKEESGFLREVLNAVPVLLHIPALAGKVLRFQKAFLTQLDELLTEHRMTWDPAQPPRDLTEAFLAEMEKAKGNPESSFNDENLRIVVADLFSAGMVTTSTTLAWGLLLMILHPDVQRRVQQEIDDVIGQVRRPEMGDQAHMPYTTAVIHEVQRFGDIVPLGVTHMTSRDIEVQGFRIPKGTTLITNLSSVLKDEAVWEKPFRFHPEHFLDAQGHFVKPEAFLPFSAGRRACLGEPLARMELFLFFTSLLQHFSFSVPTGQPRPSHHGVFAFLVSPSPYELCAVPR
Method in brief: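 Luminescent read-out of luciferin formed by 5 nM human CYP2D6 demethylating 30 uM Luciferin-ME EGE (Km level) over 60 min at room temperature after NADPH regeneration addition. Data normalized to full inhibition by 1.43 uM quinidine.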

[9] = molecular target: ATP-dependent 6-phosphofructokinase (Trypanosoma brucei brucei) (UniProt O15648); assay: qHTS Assay to Find Inhibitors of T. brucei phosphofructokinase: hit validation (AID 492961);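 further: luminescence reports ADP formed as PFK phosphorylates fructose-6-phosphate with ATP; on the % scale 0 is the no-effect control and ±100 the full control effect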; details: T. brucei PFK, ADP-Glo luminescence; series mostly up to 51.4 µM
ATP-dependent 6-phosphofructokinase (Trypanosoma brucei brucei), sequence (O15648 whole entry, looked up): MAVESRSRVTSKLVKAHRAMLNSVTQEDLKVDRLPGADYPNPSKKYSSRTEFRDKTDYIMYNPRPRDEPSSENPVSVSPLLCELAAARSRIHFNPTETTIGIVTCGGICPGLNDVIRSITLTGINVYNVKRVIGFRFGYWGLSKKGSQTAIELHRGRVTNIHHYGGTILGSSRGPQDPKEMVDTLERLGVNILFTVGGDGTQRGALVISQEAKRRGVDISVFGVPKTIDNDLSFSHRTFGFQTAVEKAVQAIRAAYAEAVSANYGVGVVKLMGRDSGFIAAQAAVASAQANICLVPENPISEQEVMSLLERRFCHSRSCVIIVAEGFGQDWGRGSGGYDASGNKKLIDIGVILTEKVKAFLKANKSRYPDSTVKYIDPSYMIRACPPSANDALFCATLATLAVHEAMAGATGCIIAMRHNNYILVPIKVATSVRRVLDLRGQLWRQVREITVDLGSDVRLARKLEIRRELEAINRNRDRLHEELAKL
Method in brief: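 Measures ADP output of PFK (1.25 nM) at 0.1 mM ATP, 0.5 mM F6P, pH 8.0 TEA buffer with 5 mM MgCl2. No-enzyme wells define full inhibition; uninhibited enzyme wells define zero.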

[10] = molecular target: Ubiquitin carboxyl-terminal hydrolase 1 (Homo sapiens) (UniProt O94782); assay: Inhibitors of USP1/UAF1: Pilot qHTS (AID 504865); details: purified USP1/UAF1, Ub-rhodamine cleavage fluorescence; series mostly up to 114 µM;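 further: rhodamine fluorescence freed from ubiquitin-rhodamine substrate followed over time; top concentration of the series differs between compounds; on the % scale 0 is the no-effect control and ±100 the full control effect; nearly all actives have a fitted effect of over 35% in size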
Ubiquitin carboxyl-terminal hydrolase 1 (Homo sapiens), sequence (O94782 whole entry, looked up): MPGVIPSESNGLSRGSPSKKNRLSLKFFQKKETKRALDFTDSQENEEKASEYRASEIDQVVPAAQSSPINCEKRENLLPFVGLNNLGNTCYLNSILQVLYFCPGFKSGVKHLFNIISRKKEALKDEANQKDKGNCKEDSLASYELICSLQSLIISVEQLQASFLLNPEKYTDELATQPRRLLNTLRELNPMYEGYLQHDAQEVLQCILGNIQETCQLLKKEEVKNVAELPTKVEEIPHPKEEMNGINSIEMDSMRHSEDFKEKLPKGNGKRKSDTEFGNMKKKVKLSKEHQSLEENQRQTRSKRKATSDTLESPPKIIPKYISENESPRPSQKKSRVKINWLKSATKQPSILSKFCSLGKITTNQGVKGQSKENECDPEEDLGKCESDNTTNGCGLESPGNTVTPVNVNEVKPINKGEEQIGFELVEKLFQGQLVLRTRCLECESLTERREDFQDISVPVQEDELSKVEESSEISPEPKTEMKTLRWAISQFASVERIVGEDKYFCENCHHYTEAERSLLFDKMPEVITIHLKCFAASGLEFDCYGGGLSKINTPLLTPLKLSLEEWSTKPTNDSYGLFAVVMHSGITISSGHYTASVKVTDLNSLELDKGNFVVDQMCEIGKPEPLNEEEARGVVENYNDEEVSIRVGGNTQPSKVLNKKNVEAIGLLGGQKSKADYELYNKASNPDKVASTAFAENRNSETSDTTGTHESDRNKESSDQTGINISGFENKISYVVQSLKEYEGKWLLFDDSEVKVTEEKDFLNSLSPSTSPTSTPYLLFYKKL
Method in brief: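 1nM USP1/UAF1 + cpd, 15 min RT; start w/ Ub-Rho 150nM final; kinetic FL 480/540 nm, 6 reads q60 s. Buffer 50mM HEPES pH 7.8, 0.5mM EDTA, 1mM TCEP, 0.01% Tween-20, 0.1 mg/ml BSA.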

[11] = molecular target: Luciferin 4-monooxygenase (Photinus pyralis) (UniProt P08659); assay: Biochemical firefly luciferase enzyme assay for NPC (AID 624030);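 further: purified P. pyralis luciferase at 10 nM with luciferin and ATP substrate; 0% = DMSO and -100% = full luciferase inhibition by PTC124 control; nearly all actives have a fitted effect of over 70% in size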; details: purified P. pyralis luciferase, luminescence, 5 min; series mostly up to 58.6 µM
Luciferin 4-monooxygenase (Photinus pyralis), sequence (P08659 whole entry, looked up): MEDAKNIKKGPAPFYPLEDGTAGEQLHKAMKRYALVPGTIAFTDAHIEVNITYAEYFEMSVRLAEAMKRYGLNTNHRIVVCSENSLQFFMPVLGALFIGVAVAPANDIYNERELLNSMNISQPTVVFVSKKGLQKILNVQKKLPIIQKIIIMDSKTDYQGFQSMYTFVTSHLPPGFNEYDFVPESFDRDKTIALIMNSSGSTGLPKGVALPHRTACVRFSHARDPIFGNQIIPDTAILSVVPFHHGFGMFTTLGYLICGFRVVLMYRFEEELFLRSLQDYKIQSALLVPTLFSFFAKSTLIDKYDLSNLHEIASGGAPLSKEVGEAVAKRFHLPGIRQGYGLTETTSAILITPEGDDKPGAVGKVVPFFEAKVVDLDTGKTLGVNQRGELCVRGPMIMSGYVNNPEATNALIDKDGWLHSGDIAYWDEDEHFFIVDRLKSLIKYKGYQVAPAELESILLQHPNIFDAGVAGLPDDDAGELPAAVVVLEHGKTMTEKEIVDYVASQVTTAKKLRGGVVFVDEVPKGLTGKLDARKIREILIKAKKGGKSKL
Method in brief: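 Direct inhibition of firefly luciferase enzyme (10 nM final, 50 mM Tris Acetate) assessed by luminescence within 5 minutes. Percent activity scaled between DMSO and PTC124 positive control, with concentration-effect curves classified by fit quality and response.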

[12] = S16 Schwann cell viability assay (CellTiter-Glo assay) (AID 624031); details: S16 rat Schwann cells viability, 24 h; series mostly up to 57.5 µM;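 further: native untransfected S16 rat Schwann cells; plate controls were DMSO-treated cells for no effect and cell-free wells for full effect; nearly all actives have a fitted effect of over 70% in size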
Method in brief: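 Counter-screen for cytotoxicity: parental S16 rat Schwann cells lacking the PMP22 reporters, treated 24 h with compound, viability from cellular ATP by CellTiter-Glo luminescence, normalized to DMSO (0%) and no-cell wells.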

[13] = S16 Schwann cell PMP22 intronic element firefly luciferase assay (AID 624032); details: S16 rat Schwann cells, PMP22 element FLuc, 24 h; series mostly up to 57.5 µM;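 further: plate controls were DMSO for no effect and PTC124 positive control mean for full effect; nearly all actives have a fitted effect of over 30% in size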
Method in brief: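 Luciferase reporter of PMP22 intronic-element expression in stably transfected S16 rat Schwann cells, read by ONE-Glo luminescence after 24 h compound exposure at 37 C. Activity scaled between DMSO (0%) and positive-control PTC124; concentration-effect curves quality-classified.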

[14] = S16 Schwann cell PMP22 intronic element beta-lactamase assay (AID 624044; calls by dose curve;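 further: 0% = DMSO and -100% = potassium clavulanate positive control; nearly all actives have a fitted effect of over 15% in size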); details: S16 rat Schwann cells, PMP22 element beta-lactamase FRET, 24 h; series mostly up to 38.3 µM
Method in brief: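 Beta-lactamase reporter under a PMP22 intronic regulatory element in stable S16 rat Schwann cells; 24 h compound exposure. 460 nm blue signal normalized between DMSO (0%) and potassium clavulanate, with 535 nm FRET tracking viability; curves classed by r2 and response.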

[15] = qHTS profiling for inhibitors of Plasmodium falciparum proliferation (AID 504749); further: potency means the concentration at half of the fitted maximal effect; nearly all actives have a fitted effect of over 60% in size; details: P. falciparum in erythrocytes, SYBR Green DNA, 72 h
Method in brief: (§1)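 SYBR Green fluorescence of parasite DNA, read after lysis and overnight dark incubation, measured growth over 72 h in erythrocyte culture at 0.3% parasitemia and 2.5% hematocrit. Data normalised to DMSO and 0.29 uM artemisinin, with plate-drift correction.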

3D7 = assay: as above; details: P. falciparum in erythrocytes, SYBR Green DNA, 72 h; series mostly up to 28.7 µM
Method in brief: as §1

7G8 = assay: as above; details: P. falciparum in erythrocytes, SYBR Green DNA, 72 h; series mostly up to 28.7 µM
Method in brief: as §1

AA1029 = assay: as above; details: P. falciparum in erythrocytes, SYBR Green DNA, 72 h; series mostly up to 28.7 µM
Method in brief: as §1

AS120 = assay: as above; details: P. falciparum in erythrocytes, SYBR Green DNA, 72 h; series mostly up to 28.7 µM
Method in brief: as §1

ATS189 = assay: as above; details: P. falciparum in erythrocytes, SYBR Green DNA, 72 h; series mostly up to 28.7 µM
Method in brief: as §1

ATS95 = assay: as above; details: P. falciparum in erythrocytes, SYBR Green DNA, 72 h; series mostly up to 28.7 µM
Method in brief: as §1

C2A = assay: as above; details: P. falciparum in erythrocytes, SYBR Green DNA, 72 h; series mostly up to 28.7 µM
Method in brief: as §1

CP185 = assay: as above; details: P. falciparum in erythrocytes, SYBR Green DNA, 72 h; series mostly up to 28.7 µM
Method in brief: as §1

CP191 = assay: as above; details: P. falciparum in erythrocytes, SYBR Green DNA, 72 h; series mostly up to 28.7 µM
Method in brief: as §1

CP192 = assay: as above; details: P. falciparum in erythrocytes, SYBR Green DNA, 72 h; series mostly up to 28.7 µM
Method in brief: as §1

CP194 = assay: as above; details: P. falciparum in erythrocytes, SYBR Green DNA, 72 h; series mostly up to 28.7 µM
Method in brief: as §1

CP201 = assay: as above; details: P. falciparum in erythrocytes, SYBR Green DNA, 72 h; series mostly up to 28.7 µM
Method in brief: as §1

CP203 = assay: as above; details: P. falciparum in erythrocytes, SYBR Green DNA, 72 h; series mostly up to 28.7 µM
Method in brief: as §1

CP211 = assay: as above; details: P. falciparum in erythrocytes, SYBR Green DNA, 72 h; series mostly up to 28.7 µM
Method in brief: as §1

CP215 = assay: as above; details: P. falciparum in erythrocytes, SYBR Green DNA, 72 h; series mostly up to 28.7 µM
Method in brief: as §1

CP217 = assay: as above; details: P. falciparum in erythrocytes, SYBR Green DNA, 72 h; series mostly up to 28.7 µM
Method in brief: as §1

CP237 = assay: as above; details: P. falciparum in erythrocytes, SYBR Green DNA, 72 h; series mostly up to 28.7 µM
Method in brief: as §1

CP238 = assay: as above; details: P. falciparum in erythrocytes, SYBR Green DNA, 72 h; series mostly up to 28.7 µM
Method in brief: as §1

CP247 = assay: as above; details: P. falciparum in erythrocytes, SYBR Green DNA, 72 h; series mostly up to 28.7 µM
Method in brief: as §1

CP250 = assay: as above; details: P. falciparum in erythrocytes, SYBR Green DNA, 72 h; series mostly up to 28.7 µM
Method in brief: as §1

CP252 = assay: as above; details: P. falciparum in erythrocytes, SYBR Green DNA, 72 h; series mostly up to 28.7 µM
Method in brief: as §1

C=C[C@@H]1CN2CC[C@H]1C[C@H]2[C@H](O)c1ccnc2ccccc12
active: Potency [8] 3980 nM | Potency ([15]; parasite line A) 89.1 nM | Potency ([15]; parasite line B) 100 nM | Potency (3D7) 158 nM | Potency (7G8) 158 nM | Potency (AA1029) 891 nM | Potency (AS120) 891 nM | Potency (ATS189) 794 nM | Potency (ATS95) 447 nM | Potency (C2A) 1410 nM | Potency (CP185) 1260 nM | Potency (CP191) 501 nM | Potency (CP192) 953 nM | Potency (CP194) 849 nM | Potency (CP201) 1510 nM | Potency (CP203) 675 nM | Potency (CP211) 953 nM | Potency (CP215) 757 nM | Potency (CP217) 1260 nM | Potency (CP237) 1120 nM | Potency (CP238) 1410 nM | Potency (CP247) 2240 nM | Potency (CP250) 1580 nM | Potency (CP252) 1120 nM
inactive: Potency [1] > 11400 nM | Potency [2] | activity change, negative = inhibition [3] 0.393% | activity, negative = inhibition [4] 3.16% | Potency [5] > 9220 nM | activity change, negative = inhibition [6] 5.22% [at 11.4 µM] | outcome [7] | outcome [9] | Potency [10] | outcome [11] | outcome [12] | outcome [13] | outcome [14]

Reference: PubChem BioAssay (NCATS)
